# Shiga inhibitor = A qHTS for Small Molecule Inhibitors of Shiga Toxin; Vero cells, Shiga toxin protein synthesis inhibition reporter; inhibition, % at 38.7 µM; hit rate 9.2% among 290,000; AID 2315, 2010; in the data active means inhibition mostly above about 28%, no sharp cut-off; inactive means mostly below about 43%
# FMDV inh = High Throughput Screening for Foot and Mouth Disease Virus Antivirals; FMDV antiviral cell-based qHTS; hit rate 1.2% among 410,000; AID 1159524, 2015; Potency, µM (doses to about 57.9 µM), usual class: inhibitors; calls by dose curve; tested in HEK293T cells; further: read-out not given here; nearly all actives have a fitted effect of over 45% in size
# CHX counter = Cycloheximide Counterscreen for Small Molecule Inhibitors of Shiga Toxin; cell reporter, cycloheximide protein synthesis inhibition counterscreen; max response, %; hit rate 12% among 300,000; AID 2314, 2010; in the data active means max response mostly above about 13%, no sharp cut-off; inactive means mostly below about 14%; further: read at 38.3 µM for the half of the compounds with a filed dose
# Sm TGR inh = qHTS Assay for the Inhibitors of Schistosoma Mansoni Peroxiredoxins | Schistosoma mansoni thioredoxin glutathione reductase (TGR), Q962Y6 | purified TGR, DTNB reduction, TNB absorbance 405 nm | Potency, µM (titrated, usually from 114 µM), hits mostly inhibitors | hit rate 3% among 360,000; active means well fitted inhibition curve with a large enough effect; inconclusive means small, poorly fitted or top-dose-only effect; inactive means no such curve, though single readings can be large or run the other way; further: nearly all actives have a fitted effect of over 60% in size
#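 TGR 20 nM + NADPH 100 uM (dispensed conc.), cpd preinc 15 min RT; start with NADPH (500 uM addition) then DTNB (15 mM addition). Kinetic TNB absorbance, 405 nm filter. Four-parameter Hill fit across titration.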
# Numbers stand for hits; 0 = inactive; ? = inconclusive; - = no result given; + = active, no number; ! = not confirmed by another sample; [ ] = dose if it differs, or a comment. Sampled rows, rich in hits. Any-hit rate of the full collection: about 12%.
SMILES,Shiga inhibitor,FMDV inh,CHX counter,Sm TGR inh
COc1ccc(C)cc1NC(=O)N1CCC(CN2CCOCC2)CC1,-,0,-,0
N#Cc1ccc(N2CCCNCC2)nc1,0,0,0,28µM
CC(C)(C)c1cc(C(=O)/C=C/c2ccc(C(=O)O)cc2)cc(C(C)(C)C)c1,-,25µM,-,-
N#C/C(=C\c1ccc(OCc2ccccc2)cc1)C(=O)Nc1nc2c(s1)CCN(Cc1ccccc1)C2,0,0,20,0
O=C(Nc1cccc(Cl)c1)Nc1cccc(C(=O)O)c1,76,14µM,35,0
O=C(OCc1ccc(COC(=O)c2ccc(O)cc2)cc1)c1ccc(O)cc1,0,?,0,0
CC(=O)c1cccc(NC(=O)c2ccc3c(c2)CCN3S(=O)(=O)c2ccccc2)c1,0,?,24.3,0
COc1ccc(CNC(=O)Cn2cccc2C(=O)c2ccccc2)cc1,40,0,34,0
CN(CC1COCCO1)C(=O)c1cnn(-c2nccc(-c3ccccc3C(F)(F)F)n2)c1C1CC1 (stereo not given),-,0,-,-
O=Nc1c(-c2ccccc2)cc2ccccn12,130.0,0,48.2,0
CCOc1ccc(-c2nc(-c3cccs3)c(CC(=O)O)s2)cc1OC,0,0,23.8,0
CC(=O)Nc1cccc(-n2cc3c(c2-c2ccccc2Cl)c(=O)n(C)c(=O)n3C)c1,-,0,-,0
O=C(Nc1nc2c(ccc3ccccc32)s1)c1ccco1,102,0,47,0
COc1ccc2c(c1OC)C(=O)OC2Nc1nc2ccccc2s1 (stereo not given),0,0,0,0
CC(C)CCn1c(O)c(N=Nc2ccccn2)c2ccccc21,0,0,0,0
CS(=O)(=O)NCCc1csc2nc(-c3ccccc3)nn12,-,0,-,0
O=C(NCc1cccnc1)C(=O)Nc1ccc2c(c1)OCO2,0,0,18,0
Nn1c(=O)[nH]c2c([nH]c3ccccc32)c1=O,0,0,0,0
COc1cc(NC(=O)Cn2ncc3c([nH]c4ccc(C)cc43)c2=O)cc(OC)c1OC,-,0,-,0
COc1ccc(/C=N/Nc2ccccn2)cc1OC,94,0,54,0
Cc1cc(C(=O)CSc2nnnn2-c2ccccc2)c(C)n1-c1ccc2c(c1)OCO2,49.8,0,28.9,0
CC1CCN(C(=O)COC(=O)c2ccc3c(c2)OCO3)CC1,82.4,0,33.9,0
CCCn1c(=O)c2sccc2n2c(CCCC(=O)NCCOC)nnc12,-,0,-,0
CCOC(=O)C1CSC(Cc2ccc(OCc3ccc([N+](=O)[O-])cc3)cc2)N1 (stereo not given),-,0,-,-
COC(=O)/C(=C1/Oc2ccc(C(C)(C)C)cc2S1)C(F)(F)F,0,0,50.1,0
SMILES,Shiga inhibitor,FMDV inh,CHX counter,Sm TGR inh
CCOC(=O)CNC(=O)c1ccc(OCC(F)(F)F)cc1,82.2,0,27.6,0
Cc1[nH]c2ccccc2c1C(=O)CSc1ccccn1,0,0,40,0
COc1ccc(S(=O)(=O)N2CCCN(CC(=O)C(C)(C)C)CC2)cc1,0,0,0,10µM
Cc1nc(-c2ccc(Cl)cc2)sc1CCNC(=O)C(=O)Nc1ccc(F)cc1F,-,0,-,0
CCOC(=O)c1cnc(-n2nc(C)cc2C)nc1NCc1ccccc1,0,28µM,0,0
Cc1ccc(O)c(NC(=O)c2cc(-c3ccc(F)cc3)on2)c1,0,0,41,0
C/C(=N/NC(=O)CSc1nc2ccccc2n1C)c1ccco1,0,0,0,0
CCCCOC(=O)c1ccc(NC(C)=O)cc1,52,0,0,0
CCc1cccc(C)c1NC(=O)CN1C(=O)C2(SCC(=O)N2c2cc(C)cc(C)c2)c2ccccc21 (stereo not given),-,0,-,0
CCCSC1=N/C(=C\c2ccc([N+](=O)[O-])o2)C(=O)S1,0,?,0,?
C(=N\N=C\c1ccccc1)/c1ccccc1,132,0,55,0
COc1cc(OC)c(NS(=O)(=O)c2ccc3c(c2)CCCN3C(C)=O)cc1Cl,-,0,-,0
CN(C(=O)c1ccc(OCC=C(c2ccccc2)c2ccccc2)cc1)c1ccccc1I,0,-,0,-
CCc1cccc(NC(=O)CCc2c(C)nc3c(-c4ccccc4)c(C)nn3c2C)c1,-,0,-,0
CC(/C=C/c1ccco1)=N/NC(=O)c1ccccc1Cl,0,0,26,22µM
Cn1c2ccccc2c(=O)c2ccc(C#Cc3ccccn3)cc21,0,0,0,32µM
COc1ccc(C2/C=C\CN(CC3CC3)CC(=O)N2Cc2ccc(F)cc2)cc1 (stereo not given),0,0,0,0
COc1ccc(/C=N/n2c(-c3n[nH]c4c3CCC4)n[nH]c2=S)cc1,0,0,0,0
Cc1nc(Nc2ccc(Cl)cc2)c2oc3ccccc3c2n1,0,0,0,0
O=C(N/N=C/c1ccoc1)c1cc(O)cc(O)c1,0,0,0,0
Cc1ccsc1C1Cc2c(C(=O)NCc3cccnc3)c(=O)cc(C)n2-c2ccccc2S1 (stereo not given),-,0,-,-
CCC(C)NC(=O)CCC(=O)N1Cc2ccccc2Oc2ncccc21 (stereo not given),-,0,-,0
C/C=C1\COC(C(=O)NC)(C(F)(F)F)C=C1C=C1CCCCC1 (stereo not given),0,-,0,-
Cc1ccsc1-c1nc(CN2CCN(C)C(=O)[C@@H]2C)c(C)o1,0,0,0,32µM
Cc1cccc(CSCCNC(=O)CN(c2ccccc2)S(=O)(=O)N(C)C)c1,-,0,-,0
SMILES,Shiga inhibitor,FMDV inh,CHX counter,Sm TGR inh
CCOC(=O)c1c(NC(=O)COC(=O)c2cccnc2OCC)sc(C(=O)N(CC)CC)c1C,-,15.8µM,-,-
Cc1ccc(/C=N\Nc2nc3ccc(Cl)cc3[nH]2)o1,119,0,41,0
COC(=O)c1c(NC(NC(C)=O)C(Cl)(Cl)Cl)sc2c1CCCC2 (stereo not given),0,35.5µM,0,0
Cn1cnc2cc(NC(=O)COc3ccccc3)ccc21,75.8,0,38.1,0
CCCC(=O)Nc1ccc(Nc2ccccc2)cc1,35,0,23,0
COc1ccc(OCC(=O)Nc2ccc(-c3nc4cc(C)cc(C)c4o3)cc2)cc1,-,0,-,0
CC(O)(COc1ccccc1)c1ccc2c(c1)CN(Cc1cccc3cccnc13)CCO2 (stereo not given),-,0,-,-
CCc1ccc(-n2c(=O)c3c4c(sc3n(CC(=O)N3CCC(C)CC3)c2=O)CCC4)cc1,-,0,-,0
O=C(Nc1ncc(Cc2ccccc2Cl)s1)C1CCCO1 (stereo not given),48.8,0,54.4,0
Cc1cccc(C)c1NC(=O)CN(C)C(=O)c1cccc(S(=O)(=O)N2CCN(c3ccc(F)cc3)CC2)c1,-,?,-,0
COc1ccc(S(=O)(=O)NCCc2cn3ccsc3n2)cc1OC,-,0,-,39.8µM
O=c1c(-c2ccc(O)cc2)coc2cc(OC3OC(CO)C(O)C(O)C3O)cc(O)c12 (stereo not given),67.6,0,22.0,0
Cc1ccc(Cn2c(C)c3cnn(CC(=O)NC4CCCC4)c(=O)c3c2C)cc1,30,0,10,?
COc1ccc(/C=C/c2nc(N)nc(-c3ccccc3O)n2)cc1OC,0,0,15.2,0
COc1ccc(/C=C2/CCc3ccccc3C2=O)cc1OC,74,0,74,0

# Compound activity from PubChem.
